Residual activity data for 26 compounds are collected here from ChEMBL document CHEMBL2218924, “A broad activity screen in support of a chemogenomic map for kinase signalling research and drug discovery” (Biochem J, 2013).

Test [1] concerns the target BDNF/NT-3 growth factors receptor (Homo sapiens) (UniProt Q16620). The note with it: at 10 µM.
Test [2] deals with T1, Tyrosine-protein kinase TXK (Homo sapiens) (UniProt P42681).
T1 sequence (whole entry): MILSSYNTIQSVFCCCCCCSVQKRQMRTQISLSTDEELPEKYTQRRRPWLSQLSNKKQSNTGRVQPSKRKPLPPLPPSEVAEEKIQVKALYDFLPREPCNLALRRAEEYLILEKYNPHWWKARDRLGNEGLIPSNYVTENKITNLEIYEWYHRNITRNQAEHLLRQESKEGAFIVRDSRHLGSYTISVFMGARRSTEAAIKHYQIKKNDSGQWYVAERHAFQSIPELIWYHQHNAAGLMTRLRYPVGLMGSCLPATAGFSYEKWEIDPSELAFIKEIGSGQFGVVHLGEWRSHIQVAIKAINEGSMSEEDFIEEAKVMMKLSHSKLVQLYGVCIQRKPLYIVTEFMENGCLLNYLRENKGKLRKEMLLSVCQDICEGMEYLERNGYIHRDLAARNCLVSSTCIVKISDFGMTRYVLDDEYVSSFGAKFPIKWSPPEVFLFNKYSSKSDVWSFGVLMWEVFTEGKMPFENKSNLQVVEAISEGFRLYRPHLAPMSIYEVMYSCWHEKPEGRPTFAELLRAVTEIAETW
Particulars: at 1 µM.

In test [3] the target is T1, Tyrosine-protein kinase TXK (Homo sapiens). The note with it: at 10 µM.
Test [4] addresses T2, Serine/threonine-protein kinase ULK2 (Homo sapiens) (UniProt Q8IYT8).
T2 sequence (whole entry): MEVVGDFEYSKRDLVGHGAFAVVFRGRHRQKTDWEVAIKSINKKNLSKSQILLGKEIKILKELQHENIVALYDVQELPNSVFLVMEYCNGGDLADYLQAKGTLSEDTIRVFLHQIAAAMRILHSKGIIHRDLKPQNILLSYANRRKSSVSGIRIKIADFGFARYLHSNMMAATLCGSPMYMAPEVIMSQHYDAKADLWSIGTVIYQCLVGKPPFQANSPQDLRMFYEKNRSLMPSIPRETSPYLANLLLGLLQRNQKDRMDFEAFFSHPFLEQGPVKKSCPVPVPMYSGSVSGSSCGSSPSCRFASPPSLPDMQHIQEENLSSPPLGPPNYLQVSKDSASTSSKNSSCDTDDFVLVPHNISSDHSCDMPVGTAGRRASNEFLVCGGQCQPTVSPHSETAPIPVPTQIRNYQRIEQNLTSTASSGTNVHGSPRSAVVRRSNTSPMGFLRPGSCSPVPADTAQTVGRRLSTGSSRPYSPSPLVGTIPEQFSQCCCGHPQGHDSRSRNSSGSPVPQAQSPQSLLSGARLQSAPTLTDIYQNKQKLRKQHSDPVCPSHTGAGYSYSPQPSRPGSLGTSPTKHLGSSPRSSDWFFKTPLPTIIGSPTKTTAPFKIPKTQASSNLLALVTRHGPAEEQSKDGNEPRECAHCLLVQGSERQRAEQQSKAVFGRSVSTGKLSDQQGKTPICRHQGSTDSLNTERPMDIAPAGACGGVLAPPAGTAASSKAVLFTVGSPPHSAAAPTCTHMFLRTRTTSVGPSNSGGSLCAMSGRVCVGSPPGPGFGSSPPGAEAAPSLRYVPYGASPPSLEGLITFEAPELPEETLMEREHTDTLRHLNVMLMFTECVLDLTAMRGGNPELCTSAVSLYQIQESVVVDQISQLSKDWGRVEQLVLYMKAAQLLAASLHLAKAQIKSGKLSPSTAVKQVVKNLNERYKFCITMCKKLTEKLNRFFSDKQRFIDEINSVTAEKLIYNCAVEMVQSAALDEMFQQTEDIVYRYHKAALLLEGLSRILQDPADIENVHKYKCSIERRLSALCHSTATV
The note with it: at 1 µM.

In test [5] the target is T2, Serine/threonine-protein kinase ULK2 (Homo sapiens). The note with it: at 10 µM.
For test [6], the target named is T3, Serine/threonine-protein kinase ULK3 (Homo sapiens) (UniProt Q6PHR2).
T3 sequence (whole entry): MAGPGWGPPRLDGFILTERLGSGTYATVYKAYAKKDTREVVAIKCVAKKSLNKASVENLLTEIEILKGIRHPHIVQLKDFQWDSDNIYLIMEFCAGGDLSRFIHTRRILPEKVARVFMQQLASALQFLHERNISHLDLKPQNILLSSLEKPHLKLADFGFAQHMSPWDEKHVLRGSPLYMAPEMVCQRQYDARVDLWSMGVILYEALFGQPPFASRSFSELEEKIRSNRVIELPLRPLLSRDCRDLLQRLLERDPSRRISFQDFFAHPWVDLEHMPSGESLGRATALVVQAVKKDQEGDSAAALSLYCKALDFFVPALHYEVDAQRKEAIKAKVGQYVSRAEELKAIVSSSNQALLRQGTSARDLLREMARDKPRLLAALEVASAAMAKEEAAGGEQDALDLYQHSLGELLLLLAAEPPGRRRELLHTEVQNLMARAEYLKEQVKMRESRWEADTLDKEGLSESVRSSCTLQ
Particulars: at 1 µM.

For test [7], the target named is T3, Serine/threonine-protein kinase ULK3 (Homo sapiens). Particulars: at 10 µM.
The target in test [8] is Serine/threonine-protein kinase VRK2 (Homo sapiens) (UniProt Q86Y07). The note with it: at 10 µM.
Chain of Serine/threonine-protein kinase VRK2 (Homo sapiens) (Q86Y07 whole entry): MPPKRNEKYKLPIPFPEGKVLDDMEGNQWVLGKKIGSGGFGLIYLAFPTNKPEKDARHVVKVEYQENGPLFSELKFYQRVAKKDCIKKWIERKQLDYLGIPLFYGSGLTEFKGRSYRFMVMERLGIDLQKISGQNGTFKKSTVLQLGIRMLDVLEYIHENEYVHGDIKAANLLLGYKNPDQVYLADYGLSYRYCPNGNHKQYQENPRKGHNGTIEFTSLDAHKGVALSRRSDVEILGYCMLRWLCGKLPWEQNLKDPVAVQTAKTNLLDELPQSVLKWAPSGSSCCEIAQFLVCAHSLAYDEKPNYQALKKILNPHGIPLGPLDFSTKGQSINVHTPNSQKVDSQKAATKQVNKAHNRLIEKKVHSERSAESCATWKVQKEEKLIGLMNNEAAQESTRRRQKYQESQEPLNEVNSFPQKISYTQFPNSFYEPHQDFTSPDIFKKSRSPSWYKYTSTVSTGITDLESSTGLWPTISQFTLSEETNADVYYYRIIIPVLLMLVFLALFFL
Test [9] deals with Serine/threonine-protein kinase WNK2 (Homo sapiens) (UniProt Q9Y3S1). The note with it: at 1 µM.
Chain of Serine/threonine-protein kinase WNK2 (Homo sapiens) (Q9Y3S1 whole entry): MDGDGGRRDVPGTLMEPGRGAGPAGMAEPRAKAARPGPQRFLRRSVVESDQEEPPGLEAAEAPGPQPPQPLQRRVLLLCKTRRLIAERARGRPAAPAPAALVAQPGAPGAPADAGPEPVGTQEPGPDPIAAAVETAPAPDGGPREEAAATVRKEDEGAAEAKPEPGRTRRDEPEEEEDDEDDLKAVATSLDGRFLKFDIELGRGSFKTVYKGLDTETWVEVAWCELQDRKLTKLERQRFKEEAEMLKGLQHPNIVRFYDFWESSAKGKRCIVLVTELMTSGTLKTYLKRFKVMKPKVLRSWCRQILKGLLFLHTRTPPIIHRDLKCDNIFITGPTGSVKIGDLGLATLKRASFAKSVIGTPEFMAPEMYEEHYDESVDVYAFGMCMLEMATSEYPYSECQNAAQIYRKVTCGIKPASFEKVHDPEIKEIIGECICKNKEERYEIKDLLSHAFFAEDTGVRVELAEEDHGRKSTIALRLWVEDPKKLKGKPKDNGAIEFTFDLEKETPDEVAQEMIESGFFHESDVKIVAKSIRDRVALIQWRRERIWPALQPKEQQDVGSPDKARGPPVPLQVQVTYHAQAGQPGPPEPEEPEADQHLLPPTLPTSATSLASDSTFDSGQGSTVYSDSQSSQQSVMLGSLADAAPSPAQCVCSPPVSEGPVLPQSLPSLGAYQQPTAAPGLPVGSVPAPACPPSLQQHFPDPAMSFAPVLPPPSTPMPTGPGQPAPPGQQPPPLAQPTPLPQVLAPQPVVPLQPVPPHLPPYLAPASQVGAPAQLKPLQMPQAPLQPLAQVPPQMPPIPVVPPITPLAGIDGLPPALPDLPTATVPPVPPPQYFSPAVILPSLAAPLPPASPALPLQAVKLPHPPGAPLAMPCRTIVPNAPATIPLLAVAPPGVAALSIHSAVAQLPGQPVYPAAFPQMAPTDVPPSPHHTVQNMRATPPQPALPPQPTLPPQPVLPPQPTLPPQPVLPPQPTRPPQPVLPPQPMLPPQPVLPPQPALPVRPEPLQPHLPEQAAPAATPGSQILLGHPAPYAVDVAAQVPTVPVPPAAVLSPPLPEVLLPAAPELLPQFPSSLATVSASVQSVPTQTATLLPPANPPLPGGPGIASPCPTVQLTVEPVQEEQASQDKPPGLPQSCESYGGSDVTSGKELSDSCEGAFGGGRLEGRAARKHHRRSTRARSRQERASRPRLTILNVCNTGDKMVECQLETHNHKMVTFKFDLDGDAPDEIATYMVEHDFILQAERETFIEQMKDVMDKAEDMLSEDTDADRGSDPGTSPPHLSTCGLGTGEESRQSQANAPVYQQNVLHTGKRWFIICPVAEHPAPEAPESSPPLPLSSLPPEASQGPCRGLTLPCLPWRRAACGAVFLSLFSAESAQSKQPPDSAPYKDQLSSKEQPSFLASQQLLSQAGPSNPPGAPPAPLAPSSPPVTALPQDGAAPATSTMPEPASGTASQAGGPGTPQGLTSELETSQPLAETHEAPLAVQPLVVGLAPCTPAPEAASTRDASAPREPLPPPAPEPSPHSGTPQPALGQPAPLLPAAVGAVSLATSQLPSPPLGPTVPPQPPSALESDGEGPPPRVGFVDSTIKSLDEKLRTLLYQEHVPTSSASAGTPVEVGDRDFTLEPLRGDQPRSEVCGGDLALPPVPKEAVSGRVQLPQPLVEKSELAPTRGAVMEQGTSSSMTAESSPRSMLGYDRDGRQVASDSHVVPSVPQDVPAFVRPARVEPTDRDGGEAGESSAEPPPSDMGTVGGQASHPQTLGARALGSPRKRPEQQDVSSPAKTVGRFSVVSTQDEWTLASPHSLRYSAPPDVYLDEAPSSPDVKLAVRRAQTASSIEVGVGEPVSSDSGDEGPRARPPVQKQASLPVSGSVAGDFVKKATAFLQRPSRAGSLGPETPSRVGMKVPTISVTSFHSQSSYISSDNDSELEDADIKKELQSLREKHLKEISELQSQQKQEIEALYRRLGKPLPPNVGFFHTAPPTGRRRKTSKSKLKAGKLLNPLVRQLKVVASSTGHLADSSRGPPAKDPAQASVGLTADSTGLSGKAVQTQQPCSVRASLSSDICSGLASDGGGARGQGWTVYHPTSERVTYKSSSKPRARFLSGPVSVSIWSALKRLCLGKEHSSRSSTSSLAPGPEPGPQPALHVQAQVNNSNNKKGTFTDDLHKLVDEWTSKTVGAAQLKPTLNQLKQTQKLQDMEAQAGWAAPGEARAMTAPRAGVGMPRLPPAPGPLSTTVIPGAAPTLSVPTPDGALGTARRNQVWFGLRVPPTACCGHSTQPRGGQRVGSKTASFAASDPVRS
Test [10] has as its target Serine/threonine-protein kinase VRK2 (Homo sapiens) (UniProt Q86Y07). Particulars: at 1 µM.

Chain of BDNF/NT-3 growth factors receptor (Homo sapiens) (Q16620 32-822 limits assumed): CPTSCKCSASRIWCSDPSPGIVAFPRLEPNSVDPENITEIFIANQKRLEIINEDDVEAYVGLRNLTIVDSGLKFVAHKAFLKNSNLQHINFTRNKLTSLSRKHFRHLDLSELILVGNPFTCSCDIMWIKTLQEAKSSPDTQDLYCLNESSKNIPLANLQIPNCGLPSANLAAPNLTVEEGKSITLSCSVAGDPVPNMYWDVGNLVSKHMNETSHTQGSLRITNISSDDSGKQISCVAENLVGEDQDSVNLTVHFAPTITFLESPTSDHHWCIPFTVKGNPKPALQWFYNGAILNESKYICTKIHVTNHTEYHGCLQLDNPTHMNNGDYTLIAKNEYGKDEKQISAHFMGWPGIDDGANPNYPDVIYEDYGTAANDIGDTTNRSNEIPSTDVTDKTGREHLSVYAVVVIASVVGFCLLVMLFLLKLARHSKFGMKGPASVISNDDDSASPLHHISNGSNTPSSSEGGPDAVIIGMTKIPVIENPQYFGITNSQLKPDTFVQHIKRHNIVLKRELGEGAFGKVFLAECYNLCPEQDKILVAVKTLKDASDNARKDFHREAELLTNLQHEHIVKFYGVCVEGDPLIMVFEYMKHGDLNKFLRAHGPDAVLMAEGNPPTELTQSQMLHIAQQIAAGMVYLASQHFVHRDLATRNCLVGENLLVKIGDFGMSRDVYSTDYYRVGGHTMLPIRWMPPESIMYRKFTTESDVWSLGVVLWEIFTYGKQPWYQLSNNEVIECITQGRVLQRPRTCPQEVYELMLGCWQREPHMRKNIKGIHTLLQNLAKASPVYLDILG

For orientation: residual activity means the signal under treatment as a percentage of the control signal. Consider `O=C1NC(=O)C(c2cn(CCCn3ccnc3)c3ccccc23)=C1Nc1ccccc1`, for which, in test [1], the residual activity came to 18%.
Consider `CN(C)S(=O)(=O)c1ccc2c(c1)/C(=C/c1cc3c([nH]1)CCCC3)C(=O)N2`, for which the residual activity in test [1] was determined as 1%; in test [2], 92%; in test [3] it was 90%; in [4] it was 38%; in [5], 13%; in [6] it was 11%. In addition, the residual activity in [7] is 6%; in test [8] it was 91%; in test [9] it was 94% (inactive).
Consider `COc1cc2ncnc(Nc3cccc(Cl)c3)c2cc1OC`, for which the residual activity turned out to be 61% in [1]; 87% in [2]; 49% in test [3]; 104% in test [4]; 100% in [5]; 102% in test [6]. Further, the residual activity in [7] was 79%; in [10] it was 102% (inactive); in test [8], 74%.
As for `O=C1C(Cl)=C(N2C(=O)CCC2=O)C(=O)c2ccccc21`, the residual activity in [1] was 93%; in test [2], 76%; in [3], 87%; in [6], 87%; in [7], 97%; in [10], 93% (inactive). Also, the results for the residual activity in [8] and in test [9] were 98% and 89% (inactive), respectively.
As to `O=C(NC(NC(=S)Nc1ccc(F)c([N+](=O)[O-])c1)C(Cl)(Cl)Cl)C(c1ccccc1)c1ccccc1` (stereo not given), the residual activity in test [1] was found to be 89%; in test [2], 82%; in [3], 76%; in [4], 96%; in [6], 97%; in test [7], 98%. Also, the residual activity in test [8] came to 95%.
Take `O=C1NC(=O)C(c2cn(CCCO)c3ncccc23)=C1c1cnccn1`: the residual activity in test [1] amounted to 90%; in test [2] it was 82%; in [3], 86%; in [6] it was 93%; in [7] it was 92%.
Consider `O=C(c1ccccc1)c1ccc(N2CCOCC2)cc1O`, for which the residual activity in test [1] was 113%; in test [2], 82%; in [3], 70%; in test [5], 94%; in test [7], 92%; in test [10], 98% (inactive). Further, the residual activity in [8] is 94%; in test [9], 115% (inactive).
`O=C(O)/C=C/c1cc(Br)c(Br)c(Br)c1Br`: the residual activity was determined as 83% in [1]; 94% in test [2]; 95% in test [3]; 109% in [4]; 107% in test [5]; 98% in test [6]. The residual activity in [7] was 93%; in test [10] it was 109% (inactive); in test [8] it was 105%.
Take `CC(C)(C)c1nc2c3ccc(F)cc3c3c(=O)[nH]ccc3c2[nH]1`: the residual activity in test [1] is -2%; in test [2] it was 63%; in test [3], 57%; in test [4], 26%; in test [5] it was 25%; in test [6] it was 56%. Besides, the residual activity in test [7] is 13%.
On to `Nc1nccc(-c2c(-c3ccc(F)cc3)ncn2C2CCNCC2)n1`, for which the figures for the residual activity in [1], in test [2] and in test [3] were 61%, 83% and 64%, respectively.
Regarding `O=C(Nc1nc2ccccc2n1CCN1CCOCC1)c1cccc([N+](=O)[O-])c1`, the residual activity in test [1] was determined as 15%; in test [2] it was 104%; in test [3], 77%; in test [6], 103%; in [7], 83%.
As to `CC(C)c1nn(-c2c(Cl)cccc2Cl)c2nc(Cc3ccc(OCCO)cc3)[nH]c(=O)c12`, the residual activity in test [1] is 79%; in test [2], 96%; in [3] it was 99%; in test [4], 81%; in test [5], 49%; in [6], 84%. Moreover, the residual activity in test [7] was 45%; in test [10], 100% (inactive); in test [8], 96%; in [9] it was 108% (inactive).
For the compound `CCCCc1c(-c2ccc(OC)cc2)[nH]c2nccnc12`, the residual activity was 76% in [1]; 53% in test [2]; 55% in test [3]; 68% in test [6]; 69% in test [7]; 105% (inactive) in test [10]. The residual activity in [8] is 100%; in test [9], 105% (inactive).
As for `CN([C@@H](Cc1ccc(OS(=O)(=O)c2cccc3cnccc23)cc1)C(=O)N1CCN(c2ccccc2)CC1)S(=O)(=O)c1cccc2cnccc12`, in test [1], the residual activity was determined as 50%.
As for `COc1cc2c(cc1OC)-c1n[nH]c(Nc3cccc(F)c3)c1C2`, the residual activity was 31% in [1]; 64% in test [2]; 20% in test [3]; 98% in test [6]; 72% in [7]; 78% (inactive) in [9].
Take `COc1ccc(CNC(=O)Nc2ncc([N+](=O)[O-])s2)cc1`: the residual activity in test [1] came to 110%; in test [2], 67%; in test [3], 74%.
In the case of `Nc1ncnc2c1c(-c1ccc(Oc3ccccc3)cc1)cn2C1CCCC1`, the residual activity in test [1] was -9%; in [2], 18%; in test [3] it was 1%; in test [4] it was 98%; in test [7], 45%; in [10] it was 85% (inactive). For the same compound, the residual activity in test [8] was 72%; in test [9], 103% (inactive).
Take `Nc1n[nH]c2nc3ccccc3nc12`: the residual activity was 85% in test [1]; 87% in test [2]; 76% in test [3]; 92% in test [5]; 87% in test [6]; 84% in [7]. For the same compound, the residual activity in [10] is 99% (inactive); in test [8] it was 86%.
For `CCN(CC)CCNC(=O)c1c(C)[nH]c(/C=C2\C(=O)Nc3ccc(Cl)cc32)c1C`, the residual activity is -12% in test [1]; 70% in [2]; 21% in test [3]; 23% in [4]; 2% in test [5]; 17% in test [6]. The residual activity in test [7] is 2%.
On to `CC(C)(C)n1nc(Cc2cccc3ccccc23)c2c(N)ncnc21`, for which the residual activity in [1] was found to be 24%; in test [2], 43%; in test [3], 7%; in test [4], 106%; in [5], 95%; in [6], 109%. The residual activity in test [7] is 90%; in test [10], 92% (inactive); in test [8], 68%; in test [9], 98% (inactive).
Take `O=C(CCCc1ccc(-c2ccccc2F)cc1)Nc1ccc(O)cc1`: the residual activity in [1] was 100%; in test [2] it was 99%; in test [3], 89%; in [4], 112%; in test [5] it was 98%; in test [6], 101%. Besides, the residual activity in test [7] was 95%; in [10] it was 102% (inactive); in test [8], 96%; in test [9], 104% (inactive).
As to `COc1cc2nccc(Oc3ccc(NC(=S)NC(=O)c4ccccc4C)cc3)c2cc1OC`, the residual activity worked out at 25% in test [1]; 88% in test [2]; 37% in test [3]; 101% in test [4]; 93% in test [5]; 99% in test [6]. In addition, the residual activity in test [7] was 76%; in [10], 93% (inactive); in test [8], 90%; in [9], 76% (inactive).
In the case of `COc1ccc(-c2cnc3c(-c4ccsc4)cnn3c2)cc1`, the residual activity was determined as 73% in test [1]; 70% in [2]; 83% in [3]; 99% in test [4]; 96% in [5]; 96% in test [6]. Besides, in [7], the residual activity is 90%.
As to `O=c1cc(N2CCOCC2)oc2c1ccc1ccccc12`, the residual activity came out at 102% in test [1]; 90% in [2]; 85% in [3]; 102% in [4]; 88% in [5]; 106% in test [6]. Further, the residual activity in test [7] was 94%; in [10], 105% (inactive); in test [8], 90%; in test [9] it was 110% (inactive).
As to `CCCC(=O)Oc1ccc2[nH]c(C(=O)c3cc4ccccc4[nH]3)cc2c1`, the residual activity in [1] was 13%; in test [2], 102%; in [3], 82%; in test [4], 103%; in [5], 97%; in test [6], 105%. Besides, the residual activity in [7] was 85%; in test [10], 105% (inactive); in test [8], 84%.
For the compound `O=C1Nc2ccc(Cl)cc2/C1=C/c1cc(Cl)c(O)c(Cl)c1`, the residual activity was 3% in [1]; 93% in test [2]; 80% in [3]; 89% in test [6]; 47% in [7]; 110% (inactive) in test [10]. For the same compound, the residual activity in test [8] is 92%.
